Assay results from article PMC4336329 (PLoS ONE, 2015).
The whole screen tested about 310,000 compounds, of which about 14,000 (4.5%) showed an effect of 50% or more. The effect is printed as a negative number. The entries come from a sample that favours strong results as a whole.

What follows are molecules tested against human ether-à-go-go-related gene (hERG) potassium channel (human, UniProt Q12809) (assay: primary screen, population patch clamp on CHO cells stably expressing hERG; higher = less effect of the substance).
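Further: peak tail current of the secondary pulse compared with the same well before compound.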

Chain of human ether-à-go-go-related gene (hERG) potassium channel (Q12809 whole entry, looked up): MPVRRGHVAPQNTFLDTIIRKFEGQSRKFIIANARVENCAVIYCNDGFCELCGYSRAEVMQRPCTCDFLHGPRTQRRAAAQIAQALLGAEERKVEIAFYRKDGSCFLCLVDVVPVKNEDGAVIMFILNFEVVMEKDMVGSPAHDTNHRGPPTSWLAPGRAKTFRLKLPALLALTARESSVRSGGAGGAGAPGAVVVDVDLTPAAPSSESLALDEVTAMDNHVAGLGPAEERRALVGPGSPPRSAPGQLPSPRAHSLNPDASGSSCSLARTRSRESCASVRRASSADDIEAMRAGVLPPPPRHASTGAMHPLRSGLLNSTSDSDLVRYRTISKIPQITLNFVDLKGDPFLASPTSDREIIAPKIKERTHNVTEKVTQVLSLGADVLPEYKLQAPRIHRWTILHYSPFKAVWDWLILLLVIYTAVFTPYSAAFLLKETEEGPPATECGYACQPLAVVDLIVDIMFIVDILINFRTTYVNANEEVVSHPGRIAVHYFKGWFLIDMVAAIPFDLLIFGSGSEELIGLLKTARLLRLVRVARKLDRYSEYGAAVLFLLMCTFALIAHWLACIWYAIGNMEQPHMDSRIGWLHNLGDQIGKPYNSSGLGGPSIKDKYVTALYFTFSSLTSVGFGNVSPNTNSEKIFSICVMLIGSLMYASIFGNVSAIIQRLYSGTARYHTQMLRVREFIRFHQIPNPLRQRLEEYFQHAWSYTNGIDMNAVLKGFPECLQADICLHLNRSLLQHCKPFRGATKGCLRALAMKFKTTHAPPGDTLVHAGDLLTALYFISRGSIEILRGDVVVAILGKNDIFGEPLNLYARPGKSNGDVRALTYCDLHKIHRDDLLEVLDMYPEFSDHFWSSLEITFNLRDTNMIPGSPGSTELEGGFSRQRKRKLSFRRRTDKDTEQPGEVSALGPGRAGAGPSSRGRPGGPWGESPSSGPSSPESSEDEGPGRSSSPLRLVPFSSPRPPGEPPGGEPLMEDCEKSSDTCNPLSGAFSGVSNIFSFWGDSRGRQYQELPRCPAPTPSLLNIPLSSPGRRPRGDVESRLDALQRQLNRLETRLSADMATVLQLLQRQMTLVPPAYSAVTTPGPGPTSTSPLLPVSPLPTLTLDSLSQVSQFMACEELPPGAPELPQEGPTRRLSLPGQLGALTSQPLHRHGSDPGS

Structure (SMILES) | hERG current change (%, negative = inhibition) at 10uM [%]
Fc1ccccc1CNc1ncnc2sccc12 | 11.9
CC1Cc2ccccc2N1c1ncnc2c1nnn2Cc1ccccc1 (centres unmarked) | -0.652
Cc1ccc(S(=O)(=O)N(CC(O)CN2C(=O)NC(C)(C)C2=O)c2ccccc2)cc1 (centres unmarked) | -37.7
Cc1ccc(CN2CCN(Cc3cc4ccccc4o3)CC2CCO)cc1 (centres unmarked) | -43.1
Cc1ccc(CN2CCN(Cc3cnc(C)s3)CC2CCO)o1 (centres unmarked) | -1.95
COc1ccccc1C(=O)NCCC(=O)Nc1nc2ccccc2[nH]1 | -12.6
CC(=O)Nc1nc(NC(=O)/C=C/c2ccccc2)n(-c2ccccc2)n1 | -1.34
O=C(COC(=O)c1cc(Cl)ccc1[N+](=O)[O-])NCc1ccc(Cl)cc1Cl | -11.8
CCn1ccnc1CN(C)C(=O)CCc1nnc(CCCc2ccccc2)o1 | -7.7
Br.N=c1n(CCN2CCCCC2)c2ccccc2n1CC(=O)c1ccc(Cl)c(Cl)c1 | -72.6
COc1ccc(C(CCN2CCCC(C)C2)c2c(OC)cc(OC)c3c(C)cc(=O)oc23)cc1 (centres unmarked) | -74.3
CCCn1c(=O)c(C(=O)NNC(=O)c2cccc([N+](=O)[O-])c2)c(O)c2ccccc21 | -21.7
Cc1cc(=O)oc2cc(NC(=O)c3ccccc3C(=O)O)ccc12 | 15.7
Cc1ccc(OCC(=O)N2CCc3ccccc3C2)c(C)c1 | -16.1
COc1cc(OC)c(NC(=O)CCCn2c(=O)oc3ccccc32)cc1Cl | 9.61
CCOC(=O)N1CCN(C(=O)C2CCC(=O)N(Cc3cccc(C(F)(F)F)c3)C2)CC1 (centres unmarked) | -11.1
COc1ccc(C(=O)NCc2ccc3c(c2)CCO3)cc1 | 7.15
NNc1nnc2c3cc(F)ccc3n(Cc3ccccc3)c2n1 | -22.4
Cn1cnc([N+](=O)[O-])c1NCc1ccccc1 | 10.3
COc1ccc(CNC(=O)CN(Cc2ccc(OC)cc2)C(=O)CCC(=O)Nc2ccccn2)cc1 | -64.4
CC(C)C(=O)Nc1cccc(NC(=O)c2cccc(Br)c2)c1 | -52.1
Brc1ccc2c(c1)C(OC1CN3CCC1CC3)c1ccccc1CS2.O=C(O)/C=C\C(=O)O (centres unmarked) | -71.4

Structure (SMILES) | hERG current change (%, negative = inhibition) at 10uM [%]
CC1CCN(C2(O)C(=O)Nc3ccc(Cl)cc32)CC1 (centres unmarked) | 4.26
O=C(/C=C/c1cc(Br)ccc1F)Nc1cccnc1 | 14.6
CCOC(=O)c1ccc(NC(=O)C2CCCN(S(=O)(=O)c3ccc(F)cc3)C2)cc1 (centres unmarked) | -15.1
Cc1nn(C)cc1/C=N/NC(=O)c1sc2ccccc2c1Cl | -6.47
Cc1cccc(N2CCN(C(=O)CCCSc3nc4ccccc4[nH]3)CC2)c1C | -17.4
COCCn1c(=NC(=O)c2nc3ccccc3s2)sc2cc(S(C)(=O)=O)ccc21 | -21
Cc1cc2nc(C3CCN(Cc4nnnn4Cc4ccccc4)CC3)[nH]c2cc1C | -52.3
Cc1ccc2c(c1)C1CN(C)CCC1N2S(=O)(=O)c1cccc(F)c1 (centres unmarked) | -11.5
CCn1c(SCC(=O)Nc2oc(C)c3c(C)n[nH]c(=O)c23)nc2sc(C)c(C)c2c1=O | -61.7
CCOC(=O)N1CCN(C(=O)c2ccc3nc4ccc(Cl)cc4c(=O)n3c2)CC1 | -45.9
O=C(Nc1cccc(-c2csc(Nc3ccccc3)n2)c1)c1ccccc1 | 2.4
CCCCCC(=O)N/N=C/c1ccc([N+](=O)[O-])o1 | -26.2
COc1ccc(-c2cc3nc(C)cc(NCCO)n3n2)cc1 | -33.6
O=C1C2C3C=CC(C2C(=O)N1c1ccc(O)cc1)C1C2C(=O)N(c4ccc(O)cc4)C(=O)C2C31 (centres unmarked) | -10.7
Cc1cc(C)c2nc(-c3cccnc3)cc(C(=O)NC(C)c3cnn(C)c3C)c2c1 (centres unmarked) | -30.6
Cc1ccccc1OCC(O)Cn1c(NCc2ccco2)nc2c1c(=O)n(C)c(=O)n2C (centres unmarked) | -52.1
CC(C)N1CCN(Cc2cccn2-c2ccccn2)CC1CCO (centres unmarked) | -31.2
FC(F)(F)c1cccc(Nc2nc(N3CCCC3)nc(N3CCCC3)n2)c1 | 23.7
O=C(CSc1nnc(NC(=O)c2cccc(Cl)c2)s1)NCC1CCCO1 (centres unmarked) | 20
COc1cccc(CNC(=O)CCNC(=O)N2CCn3c2nc2ccccc23)c1 | -3.38
Cc1cc(C)n(-c2nc(SCC(=O)O)c3c4c(sc3n2)CCCC4)n1 | 6.68
CC(NC(=O)COc1ccccc1)C(=O)NC1=NCCS1 (centres unmarked) | 0.963

Structure (SMILES) | hERG current change (%, negative = inhibition) at 10uM [%]
CC1(C)C2CCC1(C)C(OC(=O)CCn1ccnc1)C2 (centres unmarked) | -25.5
CCN(CC)C1CCN(C(=O)c2cc(COc3ccccc3SC)on2)C1 (centres unmarked) | -68.4
COc1ccc(NC2SC(=O)N(C)C2=O)cc1 (centres unmarked) | 1.36
COc1ccc(CCNCC2C(Oc3ccc(Cl)cc3)C(=O)N2c2ccccc2C)cc1OC.Cl (centres unmarked) | -41
COc1cccc(CC(=O)NC2CCCN(Cc3ccccc3F)C2)c1 (centres unmarked) | -5.72
Cc1cccn2c(=O)c3cc(C#N)c(=N)n(CCCN4CCOCC4)c3nc12 | -80
C/C=C(\C)CN1CCC(n2nccc2NC(=O)CCc2ccccc2)CC1 | -28.9
O=C(Cn1cnc2c(nnn2Cc2ccc(F)cc2)c1=O)NCc1ccc2c(c1)OCO2 | -17.2
CC(=O)c1ccc(OCc2cc(C(=O)NC3CCCCC3)no2)cc1 | 5.17
Cc1ccc(-c2ccc(/C=C3\SC(N4CCOCC4)=NC3=O)o2)cc1 | -64.8
CCN(CC)CCN(C(=O)/C=C/c1cccs1)c1nc2ccc(C)cc2s1.Cl | -10.8
Cc1ccc(C)n1-c1cccc(S(=O)(=O)N2CCOCC2)c1 | 7.55
O=C(NCc1ccncc1)C1CCN(S(=O)(=O)c2cc(Cl)ccc2Cl)CC1 | -18.9
O=C(NCc1ccccc1)C1CCN(S(=O)(=O)N2CCCCCC2)CC1 | -11
O=C(N/N=C/c1ccoc1)c1cccc([N+](=O)[O-])c1 | 9.75
Cc1cc(NC(=O)c2cccc(S(=O)(=O)N3CCCCCC3)c2)n(-c2ccccn2)n1 | 13.4
COC(=O)Cc1coc2cc(OC)ccc12 | 11.9
Cc1csc(NC(=O)CSc2nc(=O)n(CCN(C)C)c3c2CCCC3)n1 | -55.9
CC(=O)N1CCC(=O)N(C(C)C)c2ccccc21 | 3.9
COc1ccc2c(C)cc(SCc3c(C)noc3C)nc2c1 | -17
COc1ccc(NC(=O)c2cccc([N+](=O)[O-])c2)cc1 | 13
CC(C)O.CCCC1(CCC)NC(=O)N(CC(=O)N2CCN(C(=O)c3ccco3)CC2)C1=O | 5

Structure (SMILES) | hERG current change (%, negative = inhibition) at 10uM [%]
Cc1ccc(CSc2nc3sc(C)c(C)c3c(=O)n2Cc2ccco2)cc1 | -6.19
Cc1cc(C)nc(SCC(=O)Nc2ncc3c(n2)CC(C)(C)CC3=O)n1 | -13.1
CCc1nnc2n1N=C(c1ccc([N+](=O)[O-])cc1)CS2 | -65.5
N#CCSc1nnc(COc2ccccc2)n1-c1ccccc1 | -10.7
O=C(NCc1ccc(-c2csnn2)cc1)C1CC1 | 7.09
CC1CCCC(C)N1CCCNC(=O)Cn1ncc2c3ccccc3n(C)c2c1=O (centres unmarked) | -36.9
COC(=O)c1c(NC(=O)c2ccccc2F)sc2c1C(C(=O)OC)CC2 (centres unmarked) | 9.38
COc1ccc(N2CCN(C(=O)CCC(=O)N3CCOc4ccc(Cl)cc43)CC2)cc1 | -52.8
CN(Cc1nc(Cc2ccccc2F)no1)CC1(N2CCOCC2)CCCCC1 | -62.8
CN(C)CCN(C(=O)c1ccc2ccccc2c1)c1nc2c(F)cc(F)cc2s1.Cl | 3.41
O=C(CSc1nnc(-c2ccncc2)o1)Nc1nncs1 | 15.5
Cc1ccc(-c2n[nH]c(=O)c3ccccc23)cc1S(=O)(=O)NC(C)(C)C | 13.6
Cc1ccc(C2CC(=O)N(c3ccc(F)cc3)C3=C2C(=O)CCC3)cc1 (centres unmarked) | 0.885
COC(=O)C1(CC2CC(c3ccccc3)=NO2)CCN(C(=O)OC(C)(C)C)CC1 (centres unmarked) | -11.4
O=C(NCc1ccco1)c1csc(Nc2ccccc2Cl)n1 | -63.1
CCCCOCCCNC(=O)N[C@@H](CCSC)C(=O)OC | 16.3
CN1C[C@@H]2C(c3ccccc3)C3(c4ccccc4)CC2(C3)[C@H]1c1ccccc1 (some centres unmarked) | -25.7
Cc1ccsc1CNn1cnnc1SCc1ccc(Cl)cc1 | 13
CCCNC(=O)c1onc(CSc2ccc(Cl)cc2)c1C(=O)NCC1CC1 | -8.67
O=C(O)CCCCCn1c(SCC(=O)c2ccc(O)c(O)c2)nc2ccsc2c1=O | 32.2
